Measured values taken from PubChem BioAssay (EPA / NIEHS).
Results filed as inconclusive are left out. Activity calls are given as the source filed them. Rule for the calls, unless noted: active = hit-call score of the fitted dose curve at least 0.9, where 1 is the maximum; inconclusive = response in the unintended direction; inactive = score below 0.9.

Experiments:
[1] = ATG_XTT_Cytotoxicity: Cytotoxicity Assessment in the Attagene TRANS-FACTORIAL HepG2 Assay (AID 2283584);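 for AC50: XTT signal for cell number as viability in transfected HepG2 cells; cells exposed to compound for 24 h before reading; active means loss of viability signal versus DMSO baseline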
How it was run: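 HepG2 cells transiently transfected with GAL4-UAS multiple reporter units, dosed 24 h; cytotoxicity read by XTT as loss of signal versus DMSO baseline.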

[2] = molecular target: Cellular tumor antigen p53 (Homo sapiens) (UniProt P04637); experiment: TOX21_p53_BLA_p2_ratio: Tox21 HCT-116 p53 Agonism Beta-lactamase Assay, Ratio, Phase 2 (AID 2283592)
How it was run: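 First, HCT116 reporter cells settle for 5 h at 37C. Next, DMSO compound solutions are pinned in (217-fold dilution) and left 16 h. Finally, CCF4-AM substrate is loaded 2 h at room temperature and the 460/530 nm ratio read.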

[3] = TOX21_p53_BLA_p3_viability: Viability Assessment in the Tox21 HCT-116 p53 Agonism Beta-lactamase Assay, Phase 3 (AID 2283593);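 note: cells exposed to compound for 16 h before reading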
How it was run: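 HCT-116 cells (4000/well) rested 5 h at 37C, then got DMSO compounds by pin tool (217-fold dilution) for 16 h at 37C, 5% CO2. After the bla read, CellTiter-Glo was added and luminescence read at 30 min, room temperature.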

[4] = molecular target: Cellular tumor antigen p53 (Homo sapiens) (UniProt P04637); experiment: TOX21_p53_BLA_p3_ratio: Tox21 HCT-116 p53 Agonism Beta-lactamase Assay, Ratio, Phase 3 (AID 2283596)
How it was run: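 Cells were seeded at 4000/well, rested 5 h at 37C, then dosed with DMSO compound solutions (217-fold dilution) for 16 h. CCF4-AM substrate was loaded for 2 h at room temperature, and the 460/530 nm emission ratio was fitted for gain of signal versus DMSO.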

[5] = TOX21_p53_BLA_p4_viability: Viability Assessment in the Tox21 HCT-116 p53 Agonism Beta-lactamase Assay, Phase 4 (AID 2283597);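 note: hits lower the luminescence signal meaning cytotoxicity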
How it was run: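 4000 HCT116 cells per well; 5 h attachment; compounds from DMSO, 217-fold dilution; 16 h at 37C. Then CCF4-AM, 2 h RT, followed by CellTiter-Glo, 30 min RT, luminescence. Decrease = cytotoxicity.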

[6] = molecular target: Cellular tumor antigen p53 (Homo sapiens) (UniProt P04637); experiment: TOX21_p53_BLA_p5_ratio: Tox21 HCT-116 p53 Agonism Beta-lactamase Assay, Ratio, Phase 5 (AID 2283599)
How it was run: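 HCT-116 cells carrying a p53-inducible beta-lactamase reporter were seeded at 4000 cells/well and dosed after 5 h with compound in DMSO (217-fold dilution). After 16 h at 37C, CCF4-AM substrate was added for 2 h, and the 460/530 nm emission ratio was scored as gain-of-signal versus DMSO.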

[7] = TOX21_p53_BLA_p5_viability: Viability Assessment in the Tox21 HCT-116 p53 Agonism Beta-lactamase Assay, Phase 5 (AID 2283600)
How it was run: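 Decreased CellTiter-Glo luminescence denotes lost viability. Exposure: 16 h at 37C, 5% CO2, with compounds from DMSO stocks diluted 217-fold in wells of 4000 cells.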

[8] = molecular target: Cellular tumor antigen p53 (Homo sapiens) (UniProt P04637); experiment: TOX21_p53_BLA_p4_ratio: Tox21 HCT-116 p53 Agonism Beta-lactamase Assay, Ratio, Phase 4 (AID 2283601)
How it was run: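 HCT116 cells carrying an inducible beta-lactamase reporter were plated at 4000 cells/well, rested 5 h, then exposed to compounds in DMSO (217-fold dilution) for 16 h at 37C. CCF4-AM substrate was loaded 2 h at room temperature; 460/530 nm emission ratio scored gain-of-signal versus DMSO.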

[9] = TOX21_p53_BLA_p2_viability: Viability Assessment in the Tox21 HCT-116 p53 Agonism Beta-lactamase Assay, Phase 2 (AID 2283591);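 note: actives lower the ATP signal meaning cytotoxicity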
How it was run: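 HCT-116 p53-bla cells (4000/well) rested 5 h at 37C, then received compounds in DMSO (217-fold dilution) for 16 h at 37C, 5% CO2. After the CCF4 read, CellTiter-Glo was added; ATP luminescence was read after 30 min at room temperature.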

[10] = test system: Thyroperoxidase (TPO), gene 54314; experiment: CCTE_Simmons_AUR_rTPO: CCTE's Amplex UltraRed Assay for Thyroperoxidase (TPO) Inhibition, Simmons Lab (AID 2283662);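 for AC50: potency for loss of signal meaning inhibition of peroxidase activity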
How it was run: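 Endpoint is decreased Amplex UltraRed fluorescence after a 30-min, 37C reaction of rat thyroid microsomes with 300 uM H2O2. Eight test concentrations (5 nM–87.5 uM final) in 0.5% DMSO, three biological replicates each.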

[11] = CCTE_Simmons_CellTiterGLO_HEK293T: Viability Assessment in CCTE's Assays for Thyroperoxidase (TPO) Inhibition, Simmons Lab (AID 2283665);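 for AC50: cells exposed to compound for 24 h before readout; actives reduce ATP signal below DMSO vehicle meaning cytotoxicity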
How it was run: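 Luminescent ATP readout (CellTiter-Glo, 20 min at room temperature) after 24 hr exposure of HEK293T cells to 5 nM–87.5 uM final compound; signal loss relative to DMSO vehicle indicated cytotoxicity; dichlone titrated as positive control.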

[12] = molecular target: Luciferin 4-monooxygenase (Photinus pyralis) (UniProt P08659); experiment: CCTE_Simmons_QuantiLum_inhib_2: CCTE's Firefly Luciferase Inhibition Assay, Simmons Lab (AID 2283767);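 for AC50: potency for inhibitors that lower luciferase luminescence relative to DMSO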
How it was run: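 Cell-free QuantiLum luciferase, 5 ng/well; compounds 5 nM–87.5 uM final, 8 conc, 0.5% DMSO; 30 min, 37C, dark. Detection reagent (150 uM D-luciferin, 147 uM dATP, CoA, DTT, pH 7.8 final) injected per well, kinetic luminescence. Triplicate biological replicates.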

[13] = CEETOX_H295R_MTT_cell_viability: Viability Assessment in the CeeTox HT-H295R MTT Assay (AID 2283718; active = hit-call score of the fitted dose curve at least 0.9, where 1 is the maximum; inactive = score below 0.9;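 for AC50: curve fitted both ways so AC50 may mark viability loss or gain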)
How it was run: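 H295R cells prestimulated 48 h with 10 uM forskolin, then exposed 48 h to test chemical (0.1% DMSO final). Viability by MTT (0.5 mg/ml, 4 h, 37 C), absorbance 570/650 nm; percent change versus DMSO, bidirectional fit.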

[14] = STM_H9_OrnCyssISnorm_ratio: Stemina devTOX quickPredict H9 human embryonic stem cell (hESC)-based Assay for Ornithine (ORN):Cystine (CYSS) Ratio (AID 2283714)
How it was run: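 H9 hESC, 72h, q24h re-dose; last-day media → acetonitrile deproteinization → UPLC-HRMS. ORN:CYSS ratio from isotope-normalized EIC areas, vs 0.1% DMSO; MTX references on each plate.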

Measured: AC50

Cellular tumor antigen p53 (Homo sapiens), sequence (P04637 whole entry, looked up): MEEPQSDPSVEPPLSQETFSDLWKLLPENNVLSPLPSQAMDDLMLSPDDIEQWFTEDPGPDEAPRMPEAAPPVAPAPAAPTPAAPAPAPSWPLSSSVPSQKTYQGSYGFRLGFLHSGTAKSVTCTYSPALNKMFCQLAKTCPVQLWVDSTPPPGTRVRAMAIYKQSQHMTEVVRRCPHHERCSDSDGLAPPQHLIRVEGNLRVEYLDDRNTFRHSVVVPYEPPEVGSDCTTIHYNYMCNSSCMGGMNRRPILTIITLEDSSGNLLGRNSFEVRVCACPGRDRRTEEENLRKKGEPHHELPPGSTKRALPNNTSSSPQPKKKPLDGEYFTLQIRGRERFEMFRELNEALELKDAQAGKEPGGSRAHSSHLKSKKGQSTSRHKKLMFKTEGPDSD
Luciferin 4-monooxygenase (Photinus pyralis), sequence (P08659 whole entry, looked up): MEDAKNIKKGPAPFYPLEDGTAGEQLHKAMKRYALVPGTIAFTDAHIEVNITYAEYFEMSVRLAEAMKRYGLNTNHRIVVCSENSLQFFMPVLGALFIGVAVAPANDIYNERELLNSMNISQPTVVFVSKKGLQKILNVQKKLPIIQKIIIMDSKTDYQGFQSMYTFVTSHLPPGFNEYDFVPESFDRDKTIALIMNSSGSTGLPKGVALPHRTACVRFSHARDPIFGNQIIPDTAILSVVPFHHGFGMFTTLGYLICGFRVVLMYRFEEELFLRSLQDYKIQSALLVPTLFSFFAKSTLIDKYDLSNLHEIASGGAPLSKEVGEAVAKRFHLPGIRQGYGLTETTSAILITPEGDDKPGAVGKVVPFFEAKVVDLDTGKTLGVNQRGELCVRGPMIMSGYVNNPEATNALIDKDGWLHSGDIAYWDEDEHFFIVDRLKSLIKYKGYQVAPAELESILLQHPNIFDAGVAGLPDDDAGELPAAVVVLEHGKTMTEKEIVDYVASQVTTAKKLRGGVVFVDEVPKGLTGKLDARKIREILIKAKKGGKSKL

CC(C)OC(=O)COc1ccc(Cl)cc1Cl
inactive: [1] | [2] | [3] | [4] | [5] | [6] | [7] | [8]

OCC1CCCO1 (configuration not stated)
inactive: [9] | [2] | [3] | [5] | [6] | [7] | [8]

CC(=O)CCC(C)C
inactive: [9] | [2] | [3] | [4] | [5] | [6] | [7] | [8]

CCCCCCCCCCCCCC[P+](CCCC)(CCCC)CCCC
active: [1] 8.53 µM | [10] 47.9 µM | [11] 4.44 µM | [12] 83 µM

Cc1cc(=O)[nH]c(C(C)C)n1
inactive: [9] | [2] | [3] | [4] | [5] | [6] | [7] | [8]

CC(O)C#CC(C)O (configuration not stated)
inactive: [9] | [2] | [3] | [4] | [5] | [6] | [7] | [8]

Nc1cccnc1N
inactive: [1] | [13]

CC(C)Nc1ccc(NC(C)C)c2c1C(=O)c1ccccc1C2=O
inactive: [2] | [4] | [6] | [7] | [8]

CSc1ccc(Cl)cc1
inactive: [9] | [2] | [3] | [4] | [5] | [6] | [7] | [8]

CCOC(OCC)OCC
inactive: [1] | [3] | [6] | [7]

CN1CN(C)CN(C)C1
inactive: [1] | [13]

CCCCCCCCn1sc(Cl)c(Cl)c1=O
inactive: [6] | [7] | [8]
active: [1] 31.5 µM | [9] 85.9 µM | [3] 40.7 µM | [4] 21.7 µM | [5] 80.4 µM

CCCCCCCCCCCCCCCCC
inactive: [3] | [4] | [6] | [8]

CCOC(=O)C1CC(=O)C(=C(O)C2CC2)C(=O)C1 (configuration not stated)
inactive: [2] | [4] | [5] | [7] | [8]

O=C1c2c(O)ccc(Nc3ccc(CCO)cc3)c2C(=O)c2c([N+](=O)[O-])ccc(O)c21
inactive: [1] | [9] | [2] | [5] | [6] | [8]

CC(C)(C)c1cc(Cc2cc(C(C)(C)C)c(O)c(C(C)(C)C)c2)cc(C(C)(C)C)c1O
inactive: [1] | [12]
active: [10] 12.1 µM

F[Si-2](F)(F)(F)(F)F
inactive: [1] | [2] | [3] | [4] | [5] | [6] | [7] | [8]

O=c1cccc[nH]1
inactive: [1] | [10] | [11] | [12]

CCCCOC(=O)[C@H](C)O
inactive: [2] | [4] | [6] | [7] | [8]

Cc1ccc(O)cn1
inactive: [1] | [10] | [11] | [12]

CCC(C)CO (configuration not stated)
inactive: [1] | [2] | [3] | [4] | [6] | [7] | [8]

Nc1c(Br)cc([N+](=O)[O-])cc1Br
inactive: [1]
active: [13] 29.7 µM

COC(=O)c1ccc(C=O)cc1
inactive: [1] | [2] | [4] | [6] | [7] | [8]

CCCCOC(=O)C(C)O (configuration not stated)
inactive: [1] | [2] | [3] | [4] | [5] | [6]

O=c1[nH]cccc1O
inactive: [1] | [11] | [13] | [12]
active: [10] 0.115 µM

CCN=C1C=CC(=C(c2ccc(N(CC)CC)cc2)c2ccc(N(CC)CC)cc2)c2ccccc21
active: [9] 60.4 µM | [2] 0.559 µM | [3] 66.1 µM | [4] 2.8 µM | [5] 45.9 µM | [6] 57.2 µM | [7] 69.4 µM | [8] 50 µM | [10] 33.4 µM | [11] 1.72 µM | [14] 0.151 µM | [12] 7.95 µM

CC(C)(C)c1cc(CCC(=O)NCCCCCCNC(=O)CCc2cc(C(C)(C)C)c(O)c(C(C)(C)C)c2)cc(C(C)(C)C)c1O
inactive: [1] | [13]

OCCC(O)CO (configuration not stated)
inactive: [13]

O=S(=O)(O)c1ccc(Cl)cc1
inactive: [1] | [9] | [5] | [7] | [8]
